Screens: PubChem BioAssay, National Center for Advancing Translational Sciences (NCATS)
Most compounds without a hit are left out; they make up all but 12% or so of the library.
MARV entry inh: inhibitors of Marburg virus binding or cell entry; Marburg virus pseudotyped entry inhibition, cell reporter; Potency, µM (titrated, usually from 37.8 µM), for the others: top-dose activity change, negative = inhibition, hits mostly inhibitors; actives 1.8% (n = 300,000); calls by dose curve; tested in HEK293 cells; note: potency is the fitted concentration of half-maximal effect; % is set by controls: 0 for no effect and ±100 for the full control effect
Lassa entry inh: blocks Lassa virus binding to or entry into cells. Lassa virus pseudotype entry inhibition, cell reporter. Potency, µM (highest dose often 37.9 µM), for the others: at the highest dose activity change, negative = inhibition, usual class: inhibitors. actives 1.2% (n = 300,000); calls by dose curve; tested in HEK293 cells; note: potency is the fitted concentration of half-maximal effect; % is set by controls: 0 for no effect and ±100 for the full control effect; nearly all actives have a fitted effect of over 50% in size
CHX counter: affects cycloheximide protein synthesis inhibition readout, counter-screen; actives 12% (n = 300,000); max response, %; cell reporter, cycloheximide protein synthesis inhibition counterscreen; AID 2314; in the data active = max response mostly above about 13%, no sharp cut-off; inactive = mostly below about 14%; note: read at 38.3 µM for the half of the compounds with a filed dose; 0% is about no effect
Shiga toxin inh: Shiga toxin inhibition. Vero cells, Shiga toxin protein synthesis inhibition reporter. inhibition, % at 38.7 µM. actives 9.2% (n = 290,000). AID 2315; in the data active = inhibition mostly above about 28%, no sharp cut-off; inactive = mostly below about 43%; note: 0% is about no effect
An asterisk follows results filed as active; ? = inconclusive; nt = not tested or not shown; [ ] = remark or other dose.

SMILES	MARV entry inh	Lassa entry inh	CHX counter	Shiga toxin inh
CN1CCN(c2ccc(-c3ccc4ccccc4n3)cc2)CC1	?	?	1.4	-12.6
CCc1ccc(S(=O)(=O)NCc2csc(C)n2)cc1	?	-0.4%[46.1 µM]	7.0	-7.1
CCn1c(/C=C/c2ccccc2Cl)nc2ccccc2c1=O	13.6%[46.1 µM]	2.5%[46.1 µM]	30.5*	74.5*
CC(=O)N1N=C(c2ccc(Cl)cc2)OC1c1ccc(C(C)C)cc1 (centres undefined)	0.7%	-0.1%	30.4*	109.9*
O=C(O)c1ccc(N2Cc3ccccc3C2)cc1O	16.6%	11.3%	28.6*	56.5*
CCC(C)c1ccc(NC(=O)C2CCCN(c3ncccn3)C2)cc1 (centres undefined)	?	-18.4%	33.0*	50.1*
O=C(Nc1ccc(Cl)cc1)Nc1ccccc1NS(=O)(=O)c1cccs1	-1.3%[46.1 µM]	2.7%	-3.5	2.9
O=c1c2ccccc2[nH]c2ccc(O)cc12	15.1%[46.1 µM]	-12.2%	2.9	15.6
CCOc1cc(CNc2ccc3c(c2)CCC3)ccc1OC	-1.1%	nt	35.3*	65.9
Cc1cc(C(C)(C)C)cc(C)c1S(=O)(=O)N1CC(=O)Nc2ccccc21	-34.6%	11.2µM*	-0.7	21.4
CCOc1ccc(C2/C(=C(/O)c3ccc(Cl)cc3)C(=O)C(=O)N2CCCN(C)C)cc1OC (centres undefined)	0.0%	nt	1.3	8.2
CCOc1cc(C(=O)OCc2ccc([N+](=O)[O-])cc2)ccc1OCC(=O)N1CCOCC1	-1.0%	?	nt	nt
CCOC(=O)N1CCN(C(=O)c2cc(COc3ccc(F)cc3F)on2)CC1	?	2.4%	49.3*	87.9*
Clc1c(CSc2nc3ccccc3o2)nc2sccn12	?	?	30.3*	152.2*
O=C(/C=C/Nc1ccc(F)cc1)c1ccco1	?	?	34.8*	67.0*
COc1cccc(OC)c1C(=O)Nc1ccc2c(c1)Cc1ccccc1-2	?	-11.5%	9.9	10.2
O=C(C1=C(O)C(=O)N(CCN2CCOCC2)C1c1ccc([N+](=O)[O-])cc1)c1cccs1 (centres undefined)	-5.4%[46.1 µM]	-1.8%[46.1 µM]	7.9	33.6
COc1ccc(-n2cc(C(=O)NCc3ccccc3Cl)c3ccccc3c2=O)cc1	nt	1.0%[46.1 µM]	nt	nt
Cc1cc(C)n(C(=O)CNC(=O)c2cccs2)n1	5.1%	18.0%	-5.3	-8.1
CSC1=NCCN1C(=O)c1ccc(Br)o1	-0.1%	nt	38.6*	91.9*
COc1cn(-c2ccccc2)nc1C(=O)Nc1ccc(C)cc1	?	?	36.0*	55.7*
O=C(NCCc1ccc(F)cc1)c1cc2ccccc2oc1=O	nt	nt	8.3	-13.6
C=CCC12OC3(OC)CC1[C@H](C)[C@@H](c1ccccc1)C2[C@@]3(C)O (some centres undefined)	0.3%[14.2 µM]	nt	nt	nt
O=C(COc1ccccc1)N(Cc1cc2ccccc2[nH]c1=O)CC1CCCO1 (centres undefined)	?	3.2%	24.7*	40.5
CSCCC(N)C(=O)O (centres undefined)	nt	nt	-1.2	20.7
SMILES	MARV entry inh	Lassa entry inh	CHX counter	Shiga toxin inh
CC(C)CC1c2[nH]c3ccccc3c2CCN1C(=O)CCC(=O)N(C)C (centres undefined)	14.9%[46.1 µM]	6.9%	17.6	44.1*
O=C(NCCCCc1ccccc1)c1ccccc1	-10.6%	17.4%	15.5*	27.7
Cc1cccc(-c2nc(CN3CCCC(C(=O)NC4CCCC4)C3)c(C)o2)c1 (centres undefined)	14.6µM*	7.5%	-1.8	-12.0
CC(C)Oc1ccc(C(=O)Nc2ncn[nH]2)cc1	3.3%	-1.1%	7.3	3.3
COc1ccc(OCC(O)CNC(=O)c2sccc2Cl)cc1 (centres undefined)	1.8%[46.1 µM]	-2.6%	19.7*	16.3
CC(C)(C)c1ccc(NC(=O)COC(=O)CCN2C(=O)c3cccc([N+](=O)[O-])c3C2=O)cc1	-1.4%	nt	17.9*	7.1
O=C(COc1ccccc1)Nc1ccccc1NS(=O)(=O)c1cccs1	-3.3%	10.0%	-2.4	17.5
CC(=O)c1cc(C(=O)NC2CCCc3c2cnn3-c2cc(C)cc(C)c2)[nH]n1 (centres undefined)	-16.5%	-27.3%	29.3*	35.1*
COCc1cc2cc3c(cc2c2c(C(=O)OC)c(C(=O)OC)c(C(=O)OC(C)(C)C)n12)OCO3	-26.9%[14.2 µM]	?	nt	nt
Cc1ccc(-c2csc(N(CC3CCCO3)C(=O)c3ccco3)n2)cc1 (centres undefined)	?	?	22.7*	39.9*
CC(CCn1cccn1)NC(=O)c1cc(COc2ccc(F)cc2F)on1 (centres undefined)	?	4.6%	-3.9	9.1
